JMJD2A Tudor inh: inhibitors of human JMJD2A Tudor domain; O75164; AlphaScreen JMJD2A-Tudor / H3K4me3 peptide binding; Potency, µM (highest dose often 114 µM), for the others: at the top dose activity change, negative = inhibition, hits mostly inhibitors; actives 4.4% (n = 390,000); further: on the % scale 0 is the no-effect control and ±100 the full control effect; nearly all actives have a fitted effect of over 50% in size
HP1b binding inh: blocks HP1-beta chromodomain binding to methylated histone tails. P83916. Potency, µM (doses to about 114 µM), without a hit: top-dose activity change, negative = inhibition, actives largely listed as inhibitors. AlphaScreen HP1-beta / biotin-H3K9me3 peptide binding. AID 540317. actives 0.56% (n = 390,000); further: nearly all actives have a fitted effect of over 70% in size
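AlphaScreen: HP1-beta (50 nM) preformed 30 min with biotin-H3(1-18)K9me3 peptide (50 nM) in PBS pH 7.4, 0.01% Tween-20. Compound added for 30 min at RT, then streptavidin donor/nickel chelate acceptor beads (10 ug/mL) for 30 min.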
PLK1 PBD block: blocks phosphopeptide binding to human PLK1 polo-box domain | Plk1 PBD binding of FITC phosphopeptide, fluorescence polarization | actives 2.8% (n = 360,000) | Potency, µM, inactives show max response, negative = inhibition, most hits filed as inhibitors; further: series mostly up to about 57 µM; on the % scale 0 is the no-effect control and ±100 the full control effect; nearly all actives have a fitted effect of over 65% in size
Target sequence (P53350 whole entry, looked up, the tested form may be a part): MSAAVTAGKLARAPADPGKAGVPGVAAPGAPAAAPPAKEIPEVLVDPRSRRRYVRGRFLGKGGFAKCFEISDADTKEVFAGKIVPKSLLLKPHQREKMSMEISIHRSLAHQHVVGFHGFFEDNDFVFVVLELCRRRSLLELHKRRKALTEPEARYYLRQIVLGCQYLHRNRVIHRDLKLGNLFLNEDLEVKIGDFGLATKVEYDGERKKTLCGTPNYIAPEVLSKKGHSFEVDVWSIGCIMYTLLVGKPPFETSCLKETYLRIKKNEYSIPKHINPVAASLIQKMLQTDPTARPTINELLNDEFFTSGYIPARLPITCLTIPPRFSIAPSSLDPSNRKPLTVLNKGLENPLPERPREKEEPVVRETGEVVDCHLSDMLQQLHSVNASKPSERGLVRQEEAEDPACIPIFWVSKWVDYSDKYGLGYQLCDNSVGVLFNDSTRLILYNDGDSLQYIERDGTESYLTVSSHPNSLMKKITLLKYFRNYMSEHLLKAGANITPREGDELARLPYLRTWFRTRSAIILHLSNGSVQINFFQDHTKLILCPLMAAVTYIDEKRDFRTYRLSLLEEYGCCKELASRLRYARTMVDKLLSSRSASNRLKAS
G9a block: blocks human histone lysine methyltransferase G9a; Potency, µM (highest dose often 102 µM), for inactives: top-dose activity, negative = inhibition, usual class: inhibitors; actives 8.8% (n = 350,000); AID 504332; Q96KQ7; G9a H3K9 monomethylation, AlphaScreen, 2 h; further: on the % scale 0 is the no-effect control and ±100 the full control effect; nearly all actives have a fitted effect of over 75% in size
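Quantitative HTS format: methyltransferase activity on a biotin-tagged H3K9 peptide is measured by AlphaScreen, using a rabbit anti-monomethyl-H3K9 antibody with streptavidin donor and anti-IgG acceptor beads. Final levels are 20 nM enzyme, 500 nM peptide, 20 uM SAM; 2 h RT.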
BAZ2B inh: blocks human BAZ2B; actives 4.4% (n = 360,000); AlphaScreen BAZ2B-H3K14Ac peptide displacement; Potency, µM (doses to about 114 µM), inactives show top-dose activity change, negative = inhibition, most hits filed as inhibitors; Q9UIF8; further: on the % scale 0 is the no-effect control and ±100 the full control effect; nearly all actives have a fitted effect of over 60% in size
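Compounds, titrated to a top concentration of 110 uM, were incubated 30 min at room temperature with preformed BAZ2B/acetyl-K14 H3 peptide complex (50 nM each). Proximity signal was measured by AlphaScreen after 20 min with beads.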
Sfp PPTase inh: blocks B. subtilis Sfp PPTase activity | Biochemical Sfp PPTase activity, qHTS | Potency, µM, inactives show largest response in the series, negative = inhibition, hits mostly inhibitors | actives 3.5% (n = 310,000);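 further: the enzyme is Sfp with the accession as filed and its product quenches rhodamine fluorescence; 0% = enzyme reaction without inhibitor and -100% = no enzyme wells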
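Sfp 15 nM + cpd, 15 min RT; start w/ rhodamine-CoA 5 uM, BHQ-2-YbbR 12.5 uM (final); 50 mM Hepes pH 7.6, 10 mM MgCl2, 0.01% NP-40, 0.01% BSA; read 525/598 nm at 0 and 30 min.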
An asterisk follows results filed as active; ? = inconclusive; / = no result given; [ ] = remark or other dose. Sampled rows, rich in hits. Any-hit rate of the full collection: about 12%. The call rests on the fitted dose curve; in most records, active means well fitted curve in the direction sought with a large enough effect; inconclusive means small, poorly fitted or top-dose-only effect, or another doubt; inactive means no such curve, though single readings can be large; an effect the other way counts as inactive or inconclusive. Potency means the concentration at half of the fitted maximal effect.

SMILES | JMJD2A Tudor inh | HP1b binding inh | PLK1 PBD block | G9a block | BAZ2B inh | Sfp PPTase inh
COc1ccc(N2C(=O)CC(N3CCC(c4nc5ccccc5[nH]4)CC3)C2=O)cc1 (stereo not given) | 4% | 58% | -10% | 8%[12.7 µM] | 10% | -2%
O=C(NNC(=O)c1ccc(Br)cc1)c1ccncc1 | 4% | 50% | 3% | -34%[0.501 µM] | 0% | 21%
CCc1cccc(NC(=O)CCc2c(C)nn(-c3ccc(N4CCOCC4)nn3)c2C)c1 | -15% | 34% | -4% | 31% | -13% | 20%
O=C(N/N=C/C=C\c1ccco1)c1ccccn1 | 79µM* | ? | ? | 35µM* | 56µM* | 20µM*
O=c1c2ccccc2c(=O)n(-c2ccccc2)n1CCCCBr | 13% | 43% | -5% | / | / | /
COc1ccc(C2CC(=O)c3cc(-c4nc(-c5cccc([N+](=O)[O-])c5)cs4)c(=O)n(-c4ccccc4C)c3C2)cc1 (stereo not given) | -16% | 24% | / | 3.5µM* | ? | /
C(=NN=C1c2ccccc2-c2ccccc21)c1ccc2c(c1)OCO2 | 20µM* | 50µM* | -3% | / | / | /
O=C(Nc1ccc(N2CCOCC2)c(Cl)c1)c1ncn[nH]1 | 56µM* | 28% | -3% | -11%[59 µM] | 18µM* | -11%
C=CCOc1ccccc1CN1CCC(n2nccc2NC(=O)c2ccccc2)CC1 | -14% | 39% | -9% | -7% | -9% | 11%
Nc1nc(Sc2ccc(C(F)(F)F)cn2)n[nH]1 | -11% | 25% | ? | ? | 1% | 1%
O=C(Cn1c(=O)oc2ccccc21)NCc1cccc(Cl)c1 | 2% | 31% | / | 3%[59 µM] | 0% | /
Cc1cccc(-c2nn(-c3ccccc3)cc2C(=O)N(C)CC(=O)Nc2ccc(N3CCOCC3)cc2)c1 | -21% | 3% | -1% | 7.9µM* | ? | /
COc1ccc(C(=O)OCCCc2cc3ccccc3c(=O)o2)cc1 | 30% | 98% | -14% | 7%[0.501 µM] | 14% | /
OC(COC(c1ccc(Cl)cc1)c1ccc(Cl)cc1)CN1CCCC1 (stereo not given) | -20% | 7% | 0% | 3%[59 µM] | -11% | 4%
COc1ccc(NC(=O)CSc2nnc(Cc3cccn3C)n2-c2ccc(C)cc2)cc1OC | ? | ? | -6% | ? | ? | -5%
Fc1cc(F)cc(-c2oncc2-c2nnnn2-c2ccccc2)c1 | 79µM* | 3% | ? | 7%[59 µM] | 3% | 27%
CCn1c(O)c(C=Nc2ccccc2)oc1=S | -21% | -19% | 27µM* | 28µM* | 8% | ?
CCC(=S)/C=C1\Sc2ccc3ccccc3c2N1CCCS(=O)(=O)O | / | / | / | ? | ? | 35µM*
O=C(NNc1ccc([N+](=O)[O-])cc1)c1ccccc1F | -26% | 13% | -11% | 35µM* | -38% | -8%
O=S(=O)(c1ccccc1)N1CCC2(CC1)CN(c1ccccn1)C2 | / | / | / | 46%[12.7 µM] | / | 5%
Cc1cccc(N2NC(=O)/C(=C/c3ccc(-c4ccc(Cl)c(C(=O)O)c4)o3)C2=O)c1 | ? | ? | 17µM* | 13µM* | / | -12%
C1=C(CCNCC2CCCCC2)CCCC1 | -9% | 37% | 0% | -24%[59 µM] | 0% | ?
O=C(NCC(c1cccs1)N1CCOCC1)c1ccccc1NS(=O)(=O)c1cccc([N+](=O)[O-])c1 (stereo not given) | ? | -15% | -16% | 6%[59 µM] | ? | 23%
CC(C)N=c1scc(-c2cccs2)n1/N=C/c1ccc(O)c(O)c1O | 22µM* | 25µM* | ? | 4µM* | 32µM* | 11µM*
CCN(CCNC(=O)C1CCN(S(=O)(=O)c2cccc3nsnc23)CC1)c1ccccc1 | ? | -27% | -8% | 50µM* | ? | -1%
SMILES | JMJD2A Tudor inh | HP1b binding inh | PLK1 PBD block | G9a block | BAZ2B inh | Sfp PPTase inh
CC1CCCCN1S(=O)(=O)c1ccc(C(=O)N(CCCN(C)C)c2nc3cc4c(cc3s2)OCO4)cc1 (stereo not given) | ? | -4% | -7% | 50µM* | ? | 4%
Nc1ncnc2c1ncn2[C@@H]1O[C@H](C(=O)N[C@H](CO)Cc2ccc(O)cc2)[C@@H](O)[C@H]1O | / | / | 0% | / | / | /
Cc1ccccc1OCC(=O)Nc1nc(-c2ccncc2)cs1 | -9% | 23% | -7% | -7%[2.33 µM] | 9% | /
CCn1c2c(c3cc(Cl)ccc31)CCCC2=O | 70% | 140% | 4% | 86% | 73% | 3%
COc1ccc(-c2ccc3ncnc(NCC4CCCO4)c3c2)cc1OC (stereo not given) | -35% | / | / | / | / | /
COC(=O)C1=C(C(=O)OC)[C@@H]2N(C)c3ccccc3[C@@]23C[C@@H](CO)N(C(=O)c2cc(C)oc2C)C3=N1 | / | / | / | / | / | 13%
Cc1cc(C)n(CC(=O)N2CCCC(N3CCN(Cc4ccc5c(c4)OCO5)CC3)C2)n1 (stereo not given) | -15% | 8% | -4% | 79µM* | -3% | 11%
CC(=O)N1CCN(S(=O)(=O)c2ccc(F)c(Cl)c2)CC1 | -1% | 21% | -2% | 16% | / | 6%
COc1cc(/C=C2\SC(=S)N(CCC(=O)Nc3ccc(O)cc3)C2=O)cc(OC)c1OC | 22µM* | -4% | 30µM* | 1% | 0% | -13%
O=C(CSc1nc2c(oc3ccccc32)c(=O)n1Cc1ccco1)Nc1ccccc1Cl | -15% | 12% | / | 8%[59 µM] | -2% | /
Cc1ccc(NC(=O)CSc2nnc(-c3ccccn3)n2N)cc1F | -8% | 13% | 5% | -1% | -19% | 2%
CCOc1ccccc1NC(=O)COC(=O)c1cn(CC)c2nc(C)ccc2c1=O | -12% | 11% | / | -5%[59 µM] | 1% | /
O=[N+]([O-])c1cc([N+](=O)[O-])c(Oc2cc(F)cc(F)c2)cc1NN1CCCCC1 | ? | 6% | 27µM* | 16%[2.33 µM] | -1% | /
CCOC(=O)c1ccc(-c2ccc3ncnc(NCc4cccs4)c3c2)o1 | -16% | / | / | / | / | /
CNc1ncnc2c1ncn2[C@H]1CN(CCOC)C[C@@H](CO)O1 | / | / | 3% | / | / | /
Cc1ccc(S(=O)(=O)N2CCN(C(=O)/C=C/c3ccco3)CC2)cc1 | 79µM* | ? | -19% | 45µM* | 50µM* | ?
CC(=O)Nc1ccc(S(=O)(=O)NC2(C(F)(F)F)C(=O)Nc3c2c(=O)[nH]c(=O)n3Cc2ccco2)cc1 (stereo not given) | -1% | / | 0% | 56µM* | -21% | 10%
O=C1CN(C(=O)COc2ccccc2F)c2ccccc2N1 | -19% | 10% | -4% | 50µM* | 4% | -12%
CN(C)c1ccc(/C=C/c2cc[n+]([O-])cc2)cc1 | / | / | / | 50µM* | -32% | 0%

Assay outcomes from PubChem.
